In PubChem BioAssay AID1159580 (chemical genetic matrix, 2015):
Several values for one entry are separate records, joined by “and”; a condition that tells them apart may be missing. Identical values can stand only once. Screen size: about 5,500 compounds; about 2,000 (36%) were called active. About 18% were inconclusive and are not listed. Rule as the data show it: active = normalized growth mostly below about 0.91 (no sharp cut-off); inconclusive = no clear call, values can overlap the other calls; inactive = mostly above about 0.92. The list shows a part of the results.

Assay: chemical genetic growth profiling, strain panel (AID 1159580);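 also: tested at 20 µM; growth read once vehicle control cultures reached saturation at 30 °C; 1 = growth at the plate median or of vehicle wells; lower values mean less growth of the strain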
Settings: S. cerevisiae deletion strains, growth OD

Measured: normalized growth

CC(=O)OCC(=O)[C@@]1(O)CCC2C3CCC4=CC(=O)CC[C@]4(C)[C@@]3(F)[C@@H](O)C[C@@]21C (stereo partly specified)
inactive: locus YAL021C, strain ccr4, active compounds read low 1.03 | locus YAL026C, strain drs2, active compounds read low 1.01 | locus YAL030W, strain snc1, active compounds read low 1.01 | locus YBL061C, strain skt5, active compounds read low 1.01 | locus YBR009C, strain hhf1, active compounds read low 1.01 | locus YBR021W, strain FUR4, active compounds read low 1.01 | locus YBR023C, strain chs3, active compounds read low 1.03 | locus YBR171W, strain sec66, active compounds read low 1.04 | locus YBR229C, strain ROT2, active compounds read low 1 | locus YBR231C, strain swc5, active compounds read low 0.993 | locus YBR279W, strain paf1, active compounds read low 1.02 | locus YCL011C, strain gbp2, active compounds read low 1.02 | locus YCL016C, strain dcc1, active compounds read low 1.02 | locus YCL029C, strain bik1, active compounds read low 0.995 | locus YCL061C, strain MRC1, active compounds read low 1.02 | locus YCL069W, strain vba3, active compounds read low 1.02 | locus YCR088W, strain abp1, active compounds read low 1.01 | locus YDL005C, strain med2, active compounds read low 1.02 | locus YDL035C, strain GPR1, active compounds read low 0.992 | locus YDL040C, strain nat1, active compounds read low 1 | locus YDL074C, strain BRE1, active compounds read low 1.02 | locus YDL101C, strain DUN1, active compounds read low 1.01 | locus YDL185W, strain tfp1, active compounds read low 0.995 | locus YDL192W, strain arf1, active compounds read low 1 | locus YDR001C, strain nth1, active compounds read low 1.01 | locus YDR069C, strain doa4, active compounds read low 1.01 | locus YDR101C, strain arx1, active compounds read low 0.981 | locus YDR137W, strain rgp1, active compounds read low 1.02 | locus YDR159W, strain sac3, active compounds read low 0.997 | locus YDR162C, strain NBP2, active compounds read low 0.998 | locus YDR195W, strain ref2 1 | locus YDR297W, strain sur2, active compounds read low 1 | locus YDR318W, strain mcm21, active compounds read low 1 | locus YDR334W, strain swr1, active compounds read low 1.03 | locus YDR335W, strain msn5, active compounds read low 1.01 | locus YDR388W, active compounds read low 1 | locus YDR392W, strain spt3, active compounds read low 0.989 | locus YDR502C, strain sam2, active compounds read low 1 | locus YEL003W, strain gim4, active compounds read low 1 | locus YEL037C, strain rad23, active compounds read low 1.01 | locus YEL061C, strain CIN8 (second series), active compounds read low 1.01 | locus YEL061C, strain CIN8, active compounds read low 1 | locus YER015W, strain faa2, active compounds read low 1 | locus YER016W, strain bim1, active compounds read low 1 | locus YER110C, active compounds read low 1 | locus YER111C, strain swi4, active compounds read low 1.02 | locus YER155C, strain BEM2 (second series), active compounds read low 1.01 | locus YER155C, strain BEM2, active compounds read low 1.01 | locus YER167W, strain BCK2, active compounds read low 1.01 | locus YFR010W, strain ubp6, active compounds read low 1.02 | locus YGL078C, strain dbp3, active compounds read low 1.01 | locus YGL086W, strain mad1, active compounds read low 0.989 | locus YGL167C, strain pmr1, active compounds read low 1.01 | locus YGL173C, strain kem1, active compounds read low 1.02 | locus YGL227W, strain vid30, active compounds read low 1.02 | locus YGL240W, strain doc1, active compounds read low 1.01 | locus YGL248W, strain PDE1, active compounds read low 1.01 | locus YGL253W, strain hxk2, active compounds read low 1.01 | locus YGR135W, strain pre9, active compounds read low 1.03 | locus YGR252W, strain gcn5, active compounds read low 1.05 | locus YHR013C, strain ard1, active compounds read low 1.04 | locus YHR027C, strain rpn1, active compounds read low 1.03 | locus YHR030C, strain SLT2, active compounds read low 0.997 and 1.01 | locus YHR079C, strain IRE1 (second series), active compounds read low 1.01 | locus YHR079C, strain IRE1, active compounds read low 0.995 | locus YHR094C, strain hxt1, active compounds read low 1.01 | locus YHR129C, strain ARP1, active compounds read low 1.01 | locus YHR142W, strain chs7, active compounds read low 1.01 | locus YHR200W, strain rpn10, active compounds read low 0.996 | locus YIL066C, strain RNR3, active compounds read low 0.995 | locus YIL073C, strain SPO22, active compounds read low 1.03 | locus YIL125W, strain kgd1, active compounds read low 1 | locus YIR030C, strain dcg1, active compounds read low 0.998 | locus YJL092W, strain hpr5, active compounds read low 1.02 | locus YJL095W, strain BCK1 (second series), active compounds read low 1.01 | locus YJL095W, strain BCK1, active compounds read low 1.03 and 1 | locus YJL115W, strain asf1, active compounds read low 1.03 | locus YJL129C, strain trk1, active compounds read low 1.03 | locus YJL134W, strain LCB3, active compounds read low 1.01 | locus YJL154C, strain vps35, active compounds read low 1.01 | locus YJL164C, strain tpk1, active compounds read low 1.01 | locus YJL166W, strain qcr8, active compounds read low 1.02 | locus YJL168C, strain set2, active compounds read low 1.01 | locus YJL187C, strain SWE1 (second series), active compounds read low 1.01 | locus YJL187C, strain SWE1, active compounds read low 1.01 | locus YJR043C, strain POL32, active compounds read low 0.993
